Assay outcomes: PubChem BioAssay, National Center for Advancing Translational Sciences (NCATS)
GLP-1R agonist: activates the human GLP-1 receptor; P43220; HEK293 GLP-1R CRE-luciferase, luminescence, 4-6 h; cells express a hypersensitive GLP-1R form; Potency, µM (top dose mostly 45.6 µM), usual class: activators; 380,000 tested, 0.007% active
Target sequence (P43220 whole entry, looked up): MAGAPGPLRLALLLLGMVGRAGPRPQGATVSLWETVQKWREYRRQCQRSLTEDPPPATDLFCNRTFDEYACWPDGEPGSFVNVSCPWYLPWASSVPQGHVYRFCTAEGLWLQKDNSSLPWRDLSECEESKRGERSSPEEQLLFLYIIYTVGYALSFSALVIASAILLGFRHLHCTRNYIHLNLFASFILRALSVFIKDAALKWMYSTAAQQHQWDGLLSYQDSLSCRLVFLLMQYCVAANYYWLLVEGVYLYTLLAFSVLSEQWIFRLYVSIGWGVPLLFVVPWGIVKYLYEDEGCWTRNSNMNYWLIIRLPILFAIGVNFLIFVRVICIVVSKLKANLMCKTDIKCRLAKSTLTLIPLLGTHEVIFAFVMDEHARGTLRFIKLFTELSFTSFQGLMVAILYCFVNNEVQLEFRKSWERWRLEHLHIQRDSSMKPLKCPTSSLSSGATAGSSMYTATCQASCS
GLP1R cytotox: cytotoxic in the GLP-1 receptor inverse agonist counter-screen; HEK293 cAMP-luciferase reporter cells, luminescence, 24 h; Potency, µM (series often up to 38.3 µM), actives largely listed as inhibitors; 410,000 tested, 0.13% active; AID 624418;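 further: loss of luciferase light is scored as toxicity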
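Step one: seed cells (200 cells/uL, DMEM with 10% Nu serum, 1% pen-strep). Step two: 12-hour incubation at 37 deg C. Step three: pin 23 nL compound, incubate 24 hr. Step four: add luciferase reagent, read luminescence 12 min later.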
GLP-1R inv ag: acts as inverse agonist at human GLP-1 receptor. P43220. HEK293 GLP-1R CRE-luciferase, luminescence, 24 h; GLP-1R form is constitutively active. Potency, µM (top dose mostly 38.3 µM), hits mostly inhibitors. 410,000 tested, 1.6% active. AID 624417; further: nearly all actives have a fitted effect of over 55% in size
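Luminescence readout: a drop in cAMP-driven luciferase signal flags inverse agonism at a constitutively active GLP-1R stably expressed in HEK293. Compound exposure lasted 24 hr at 37 deg C, 5% CO2.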
PTHR1 agonist: activates the human parathyroid hormone receptor PTHR1. Q03431. HEK293 GP2 PTHR1 cells, GloSensor cAMP luminescence, 1 h. Potency, µM (series often up to 115 µM), hits mostly activators. 410,000 tested, 0.075% active. AID 743266; further: nearly all actives have a fitted effect of over 55% in size
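HEK-293-derived GP2 cells expressing PTHR1 and a GloSensor cAMP reporter, 3,000/well, plated overnight, given luciferin plus IBMX (each 0.5 mM as added) for 1 h at 37 °C, then compound for 1 h at 37 °C. Luminescence was read after 15 min at room temperature.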
Of the large screens only hits and unclear results are named; the others gave an inactive call. This is a sample that favours compounds with a hit; in the whole collection about 1.7% have one here. The call rests on the fitted dose curve; in most records, active means well fitted curve in the direction sought with a large enough effect; inconclusive means small, poorly fitted or top-dose-only effect, or another doubt; inactive means no such curve, though single readings can be large; an effect the other way counts as inactive or inconclusive.

O=C(Nc1ccc2c(c1)OCCO2)c1ccc(Cl)c(Cl)c1	none
C[C@H](N)C(=O)N[C@@H](C)P(=O)(O)O	none (no result: GLP1R cytotox, GLP-1R inv ag, PTHR1 agonist)
Cc1c(C(=O)NCc2ccc(F)cc2)sc(=O)n1Cc1ccc(Cl)c(Cl)c1	GLP-1R inv ag 10µM
Cc1cc(C)cc(C(=O)Nc2ccc(-c3nc4ncccc4o3)cc2)c1	none (no result: GLP-1R agonist)
COc1ccc(CNC(=O)CCC(=O)N2CC3CCCN3c3ccccc32)cc1 (stereo not given)	PTHR1 agonist inconclusive (no result: GLP-1R agonist)
CC1=C(c2ccc(C)c(C)c2)S(=O)(=O)N=C1N1CCC(C(=O)N2CCC(C(N)=O)CC2)CC1	none (no result: GLP-1R agonist)
CC(NC(=O)CSc1nc2sc3c(c2c(=O)n1-c1ccccc1)CCCC3)c1ccccc1 (stereo not given)	GLP-1R inv ag 8.9µM
CC(c1cccs1)N(C)Cc1nc(CCc2ccccc2)no1 (stereo not given)	GLP-1R inv ag 10µM
Cc1ccc(-c2nnc(SCC(N)=O)nc2-c2ccc(C)cc2)cc1	none
Cc1cc(OCc2cc(C(=O)N(C)Cc3ccccn3)no2)cc(C)c1Cl	GLP-1R inv ag 2µM
CCN(Cc1ccc(C#CCCO)cc1)CC1CCCN(CCc2cccc(F)c2)C1 (stereo not given)	GLP-1R inv ag 10µM
COc1ccc(N(CC(=O)N2CCN(c3ccc(Cl)cc3)CC2)S(=O)(=O)c2c(C)n[nH]c2C)cc1	GLP-1R inv ag 11.2µM
COc1ccc(C(CC(=O)Nc2ccc(C)cn2)N2Cc3ccccc3C2=O)cc1OC (stereo not given)	none
COc1ccc(-c2cc(-c3ccccc3)nc3c2COc2ccc(F)cc2-3)cc1	none
CC(C)(C)CC(C)(C)NCC(O)COc1c(F)cc(Br)cc1F (stereo not given)	GLP-1R inv ag 10µM
COc1ccc(N2C(=O)CS/C2=N\C(=S)Nc2ccccc2)cc1	GLP1R cytotox inconclusive, GLP-1R inv ag 13µM
O=C(CNC1CCCCC1)Nc1cccc([N+](=O)[O-])c1	none
COc1ccc(Cn2c(O)c(C=Nc3ccc(O)cc3)c3ccccc3c2=O)cc1	GLP-1R inv ag 8.91µM
COc1ccc(N2CCN(C(=O)CSc3c4c(nc5ccc(Cl)cc35)CCCC4)CC2)cc1	GLP-1R inv ag inconclusive (no result: GLP-1R agonist)
C=CCc1ccc(OCC(O)CO)c(OC)c1 (stereo not given)	none
COc1cc2c(cc1OC)C(COc1ccc3c(C)cc(=O)oc3c1)N(C(=O)Cc1ccc(F)cc1)CC2 (stereo not given)	none (no result: GLP-1R agonist)
COC(=O)c1sc(-c2ccccc2)cc1NC(=O)c1cccc(F)c1	none (no result: GLP-1R agonist)
COc1ccc(CCNC(=O)CCCn2nc(C)c3sc4ccccc4c3c2=O)c(OC)c1	none (no result: GLP-1R agonist)
COc1ccc(OC)c(CN2CCN(C(=O)c3ccc(F)cc3)CC2)c1	none
O=C(CCC(=O)N1CCN(c2ccc(F)cc2)CC1)c1ccc(Cl)cc1	GLP-1R inv ag inconclusive
CN(Cc1ccc(Cl)c(Cl)c1)C(=O)c1cccc(S(=O)(=O)N2CCN(Cc3ccccc3)CC2)c1	GLP-1R inv ag 11.2µM
COc1ccc2c(c1)c1c(c(=O)n(-c3ccc(OC)c(OC)c3)c(=O)n1Cc1ccccc1C)n2C	none (no result: GLP-1R agonist)
Cc1cc(C)c2ccc(N)nc2c1O	GLP1R cytotox inconclusive, GLP-1R inv ag 13µM
COc1ccc(C2=Nn3c(nnc3-c3cccnc3)SC2)cc1OC	GLP-1R agonist 2µM
COc1ccc(OC)c(NC(=O)NNC(=O)CCCOc2ccc(Cl)cc2C)c1	GLP-1R inv ag 10µM
COc1ccc(NC(=O)CCCc2nnc3n(C(C)C)c(=O)c4sccc4n23)cc1Cl	none (no result: GLP-1R agonist)
CCOC(=O)CC(=O)CSc1nc2c(sc(=S)n2-c2ccc(C)c(C)c2)c(=O)[nH]1	GLP-1R inv ag 8.9µM
O=C(Nc1ccccc1)C(=O)Nc1ccccn1	GLP-1R inv ag inconclusive
Cc1ccc(Nc2nc(NCc3ccco3)c3ccccc3n2)cc1	GLP1R cytotox inconclusive, GLP-1R inv ag 2.5µM
Cn1cc(-c2cc3n(n2)CCC(=O)N3CCCC(=O)Nc2ccc(F)cc2F)c2ccccc21	none (no result: GLP-1R agonist)
Cc1cc(C(=O)COC(=O)C2=COCCO2)c(C)n1-c1ccc2c(c1)OCO2	GLP-1R inv ag inconclusive
Cc1ccc(CNC(=O)c2ccc(Cn3c(SCc4ccc(F)cc4)nc4cccnc43)cc2)o1	none (no result: GLP-1R agonist)
CCOC(=O)c1c(C)c(C)n(Cc2cccc(OC)c2OC)c1C	GLP-1R inv ag inconclusive
O=[N+]([O-])c1ccc(C=NN2CCCCCC2)cc1	GLP-1R inv ag 11µM
CC(=O)c1sc2c(c1OC(=O)c1ccc(Cl)cc1)c(=O)n(-c1ccccc1)c(=S)n2-c1ccccc1	none
CCOc1ccc2oc(C(=O)NC3CCN(Cc4ccccc4)CC3)c(C)c2c1	GLP-1R inv ag inconclusive
COc1ccc(-c2coc3c(C(=O)NCCN(C)C)cccc23)c(C)c1	GLP-1R inv ag 11.2µM
O=C(NCCCN1CCCC1)c1ccc2c(c1)N(Cc1ccccc1)CCS2	GLP1R cytotox 4.5µM, GLP-1R inv ag inconclusive
CSc1nc(Cl)c(Cc2ccc(OC(C)C)cc2)c(N2CCOCC2)n1	GLP-1R inv ag 13µM
CC[C@]12c3[nH]c4cc(-c5ccco5)ccc4c3CCN1C(=O)[C@@H](CC(=O)NCCC1=CCCCC1)C[C@@H]2C(=O)N1CCN(C(=O)c2ccco2)CC1	GLP-1R inv ag 7.9µM
CC(C)(C)OC(=O)N(CCc1ccccc1)Cc1ccccc1OCc1cccc(NC(=O)C2CC2)c1	GLP-1R inv ag inconclusive
O=C(C1CCCCC1)N(Cc1cccnc1)c1nc2ccc(F)cc2s1	GLP-1R inv ag 11µM (no result: GLP-1R agonist)
Clc1ccc2c(c1)C(C1=NCCN1)c1ccccc1CS2 (stereo not given)	GLP1R cytotox inconclusive, GLP-1R inv ag 3.2µM
Cc1ccc(/C=C/c2onc(C)c2S(=O)(=O)N2CCC(C(=O)NCc3ccc(N(C)C)cc3)CC2)cc1	none (no result: GLP-1R agonist)
O=C(NCc1ccccc1)C(=O)NCC(c1ccc2c(c1)OCO2)N1CCOCC1 (stereo not given)	none (no result: GLP-1R agonist)
Oc1ccccc1/C=N/NC(=S)NC1CC2CC1C1C=CCC21 (stereo not given)	GLP1R cytotox 4.5µM, GLP-1R inv ag inconclusive
CCCCC[C@@H](C)N1C[C@H](COCc2ccccc2)Oc2cc(N3CCC[C@@H]3CO)ccc2S1(=O)=O	GLP-1R inv ag 11µM
CCN1CCN(Cc2ccc(NC(=O)c3cc(NC(=O)c4nccnc4N)cc(OC)c3)cc2C(F)(F)F)CC1	GLP-1R inv ag inconclusive
CCNC(=S)N/N=C1\CCCCc2ccccc21	GLP1R cytotox 4µM, GLP-1R inv ag 3.5µM
Cc1ccc(CNC(=O)C(C)n2nc(C)c3sc4ccccc4c3c2=O)cc1 (stereo not given)	PTHR1 agonist 45µM (no result: GLP-1R agonist)
